HCMV inh: inhibitors of human cytomegalovirus | HFF cells, HCMV-luciferase reporter, 72 h; hits give low values | activity change, negative = inhibition, % at 57.5 µM | 4.5% of 410,000 active | AID 1259415; in the data active = activity change below about -60%; inconclusive = no clear call, values can overlap the other calls; inactive = above about -39%
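Inhibition of viral replication was scored as loss of reporter luminescence in HFFs infected with HCMV-luciferase (MOI 1 PFU/cell) for 72 h; compounds tested at 2 doses, normalized to buffer and Salinomycin controls.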
FMDV inh: antivirals against foot and mouth disease virus | FMDV antiviral cell-based qHTS | Potency, µM (doses to about 57.9 µM), actives largely listed as inhibitors | 1.2% of 410,000 active | AID 1159524; calls by dose curve; tested in HEK293T cells; note: read-out not given here; nearly all actives have a fitted effect of over 45% in size
AmpC no deterg: AmpC beta-lactamase inhibition without detergent | P00811 | AmpC nitrocefin hydrolysis, absorbance 480 nm, 0.0001% Triton | Potency, µM (highest dose often 57.1 µM), actives largely listed as inhibitors | 0.52% of 330,000 active | AID 485341; note: nearly all actives have a fitted effect of over 20% in size
Target sequence (P00811 whole entry, looked up): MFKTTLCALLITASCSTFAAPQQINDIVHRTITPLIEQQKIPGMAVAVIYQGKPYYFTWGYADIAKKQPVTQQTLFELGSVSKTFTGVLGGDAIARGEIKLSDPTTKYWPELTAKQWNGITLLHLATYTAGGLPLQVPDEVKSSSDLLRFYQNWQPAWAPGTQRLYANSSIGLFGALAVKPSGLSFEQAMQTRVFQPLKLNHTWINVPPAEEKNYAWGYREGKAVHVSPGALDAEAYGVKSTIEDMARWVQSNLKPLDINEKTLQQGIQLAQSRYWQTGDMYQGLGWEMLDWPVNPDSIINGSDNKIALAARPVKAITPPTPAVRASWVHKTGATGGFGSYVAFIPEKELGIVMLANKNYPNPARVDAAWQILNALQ
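20 mM phosphate pH 7.0 + 0.01% (detergent screen) or 0.0001% Triton X-100; 5.3 nM AmpC reagent; cpd preinc 15 min RT; nitrocefin (800 uM stock) to start; A480 q20 s × 4 min; Activity was normalised to no-enzyme and no-compound control wells.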
HCV inh: blocks hepatitis C virus. Huh7.5.1 HCVcc-Cre infection, luciferase reporter, 44 h. Potency, µM (top dose mostly 41.8 µM), most hits filed as inhibitors. 3.4% of 340,000 active
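1,000 cells/well; 4 h culture; + compound; + HCVcc-Cre (~0.5 moi); 44 h; luciferase substrate, RT 15 min; read 15 sec.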
AmpC detergent: inhibitors of E. coli AmpC beta-lactamase with detergent. P00811. AmpC hydrolysis of nitrocefin, absorbance 480 nm, 0.01% Triton. Potency, µM (top dose mostly 114 µM), usual class: inhibitors. 0.041% of 370,000 active. AID 485294; note: nearly all actives have a fitted effect of over 25% in size
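20 mM phosphate pH 7.0 + 0.01% (detergent screen) or 0.0001% Triton X-100; 5.3 nM AmpC reagent; cpd preinc 15 min RT; nitrocefin (800 uM stock) to start; A480 q20 s × 4 min; Activity was normalised to no-enzyme and no-compound control wells.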
A number is an active result; 0 = inactive; ? = inconclusive; - = no result shown. Most compounds without a hit are left out; they make up all but 7.3% or so of the library. Unless noted, calls come from the whole dose curve; as a rule, active = well fitted curve in the direction sought with a large enough effect; inconclusive = small, poorly fitted or top-dose-only effect, or another doubt; inactive = no such curve, though single readings can be large; an effect the other way counts as inactive or inconclusive.

SMILES	HCMV inh	FMDV inh	AmpC no deterg	HCV inh	AmpC detergent
CCN1/C(=C\C=C\C2=[N+](CC)c3ccccc3C2(C)C)C(C)(C)c2ccccc21	-	35µM	0	0.56µM	0
CCN1CCN(c2ccc(S(=O)(=O)N3CCCCC3)cc2NC(=O)/C=C/c2ccc(Cl)cc2)CC1	0	0	-	31.6µM	-
OC(c1ccccc1)(c1ccc(Cl)cc1)C1CN2CCC1CC2 (stereo not drawn)	0	0	0	2.8µM	0
COc1cc(CCCN2C(=S)NC[C@H]2Cc2ccc(O)cc2)cc(OC)c1OC	0	0	0	11.2µM	0
O=C(CCCN1C(=O)/C(=C\c2cccs2)SC1=S)Nc1ccccn1	-96.8	0	0	25.1µM	0
COc1ccc(-c2nc3ccccc3s2)cc1NC(=O)c1ccc(C#N)cc1F	0	0	-	-	0
COc1ccccc1CNc1nc(NCc2ccc3occc3c2)c2sccc2n1	?	25µM	-	-	-
COc1cccc(/C=N/NC(=O)CCn2c3ccccc3c3ccccc32)c1	0	0	0	0	0
Cc1c(C(=O)Nc2cnn(C(C)(C)C(=O)NCc3ccco3)c2)oc2ccccc12	0	-	-	-	-
COc1ccc(OC)c(COC(=O)c2cc([N+](=O)[O-])ccc2N2CCOCC2)c1	0	0	0	8.9µM	0
COC(=O)CC1(C(=O)OC)Oc2ccccc2C(=O)N1c1ccc(F)cc1F (stereo not drawn)	0	0	-	0	-
O=C(CCCN1C(=O)/C(=C\c2cccs2)SC1=S)Nc1ccc(O)cc1C(=O)O	0	0	0	0	0
CCN(C(=O)c1ccc(C(C)(C)C)cc1)c1nnc(Cn2nnc3ccccc32)s1	-65	?	0	1µM	?
CC(C)(C)OC(=O)NCc1ccc(CNC(=O)c2nc[nH]c2C(=O)N2CCN(c3ccccc3)CC2)cc1	0	20µM	0	?	0
COc1cc(C(C[N+](=O)[O-])c2c(C)cc3ccccn23)ccc1O (stereo not drawn)	-64	22µM	0	?	0
CC(=O)C1=C(C)N(Cc2ccc(Br)cc2)C(=S)NC1c1cccc(Cl)c1 (stereo not drawn)	0	-	-	-	-
CCOc1ccccc1NC(=O)c1cc(SC)ccc1Cl	0	0	0	22µM	0
O=C(CCc1ccccc1)Nc1cc2c3c(c1)CCC(=O)N3CCC2	-99	0	0	?	0
CC(C)Cc1nc2cc(NS(=O)(=O)N(C)C)cc(C(=O)N3CCN(c4ccccc4)CC3)c2n1C	-	0	-	-	-
O=C(Nc1ccccc1C(=O)N1CCCCCC1)c1ccc(F)cc1	-102	0	0	0	0
O=C1C2C3C=CC(c4ccccc4)(C2C(=O)N1c1cccc(Cl)c1)C1C(=O)N(c2cccc(Cl)c2)C(=O)C31 (stereo not drawn)	0	0	0	10µM	0
CC(C)[C@H](NC(=O)c1c(F)cccc1F)C(=O)OCC(=O)NC(=O)NC1CCCC1	0	0	0	0	?
CC1Cc2ccccc2N1C(=O)c1cc2cccnc2n(C)c1=O (stereo not drawn)	0	0	0	0	0
O=C1N(Cc2ccccc2Cl)c2ccccc2C1(O)c1c[nH]c2ccccc12 (stereo not drawn)	-94	0	-	-	0
O=C(Nc1ccc(N2CCOCC2)c(Cl)c1)c1cc(F)c(F)cc1Cl	0	0	0	?	0
SMILES	HCMV inh	FMDV inh	AmpC no deterg	HCV inh	AmpC detergent
COc1cccc(-c2nc(-c3ccccc3)no2)c1	0	0	0	0	?
C#CCn1cc(/C=N/Nc2nc3ccccc3[nH]2)c2ccccc21	-69	0	0	?	0
COC(=O)c1nc(-c2ccc3c(n2)C(=O)C(N)=C(OC)C3=O)c(N)c(-c2ccc(OC)c(OC)c2O)c1C	?	?	0	2.24µM	0
O=C(COc1ccccc1F)Nc1ccc2nc(SCC(=O)N3CCCC3)sc2c1	-63	?	-	-	0
N#Cc1ccc(OCC(=O)N(C2CCCCC2)C2CCS(=O)(=O)C2)cc1 (stereo not drawn)	0	0	0	0	0
CC(=O)c1ccc(OC2(C)CCN(CCOc3ccc(C)cc3)C2)cc1 (stereo not drawn)	0	0	-	-	-
CC1CCCCN1S(=O)(=O)c1cccc2nonc12 (stereo not drawn)	-	0	0	0	0
CCOC(=O)N1CCC(NC(=O)c2oc3c(C)c(C)ccc3c2C)CC1	0	0	-	?	-
Cc1cc(C(=O)NNCc2ccccc2)no1	0	0	0	0	?
Cn1nnnc1Sc1ncnc2scc(-c3ccc(F)cc3)c12	-76.4	15.8µM	0	?	0
CC(Sc1nc2ccccc2c(=O)n1C)C(=O)Nc1ccc2c(c1)OCCO2 (stereo not drawn)	-80	?	0	10µM	?
Cc1ccccc1COC(=O)c1cc([N+](=O)[O-])ccc1N1CCOCC1	0	0	0	13µM	0
COc1ccc(CCC(=O)NC(C)C)cc1	-86	0	0	0	0
CC[C@@]12C(=O)N(c3cccc(Br)c3)C(=O)N1[C@H](c1cccc(C)c1)[C@@H]1C(=O)N(Cc3ccccc3)C(=O)[C@@H]12	0	0	0	0	0
CCOc1ccc(N(C)S(=O)(=O)c2ccc(-c3cc(C)no3)s2)cc1	0	?	0	10µM	0
C=C1CCC2[C@](C)(CO)[C@H](O)CC[C@@]2(C)[C@@H]1C/C=C1/C(=O)OC[C@H]1O (stereo partly drawn)	-	0	-	-	-
Cc1c(NC(=O)/C(=C/c2cccs2)c2cccs2)c(=O)n(-c2ccccc2)n1C	-102	0	0	0	0
O=C1C=C(c2c(O)ccc3ccccc23)c2ccccc2C1=O	-97	22µM	-	?	-
c1cc2cc(CNc3nc(NCC4CC4)nc4ccsc34)ccc2o1	-74	?	-	-	-
CCOc1ccc(C(=O)N/N=C/c2c(C)[nH]c(=O)[nH]c2=O)cc1	0	-	0	-	0
Cc1ccc(CNC(=O)c2cc(C3CC3)nc3c2cnn3C(C)C)cc1	0	0	0	?	0
CCCCCOc1ccc(/C=C/C(=O)Nc2sc3c(c2C(=O)OCC)CCC3)cc1OC	0	0	-	-	0
Cc1ccc(OCC(=O)NNc2c3ccccc3nc3ccccc23)cc1	-95	?	0	1µM	0
COc1ccc(C2C=C(c3ccccc3)Nc3nc(NS(=O)(=O)c4ccccc4)nn32)cc1 (stereo not drawn)	0	0	-	-	0
CN(C)CC(C)(C)CNC(=O)c1cnn(-c2nccc(-c3ccc4c(c3)OCO4)n2)c1-c1ccco1	-	0	-	-	-
CC(=O)Nc1ccc(NC(=O)Nc2ccc3c(c2)N(C)C(=O)CS3)cc1	0	0	0	0	0
COc1ccc(C(C[N+](=O)[O-])c2c(-c3ccccc3)cc3ccccn23)cc1OC (stereo not drawn)	?	?	-	0	0
Clc1ccccc1/C=C/c1nc(-c2ccccn2)no1	?	4µM	0	0	0
COc1cc(/C=C/CNC[C@H]2O[C@@H](n3ccc(=O)[nH]c3=O)[C@H](O)[C@@H]2O)ccc1O	0	0	-	0	-
